L3MBTL1 block = blocks human L3MBTL1. AlphaScreen L3MBTL1–H3K9me1 peptide binding. 230,000 compounds, 0.66% hits. Potency, µM (top dose mostly 57.1 µM), for inactives: at the highest dose activity, negative = inhibition, most hits filed as inhibitors; further: on the % scale 0 is the no-effect control and ±100 the full control effect; nearly all actives have a fitted effect of over 60% in size
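AlphaScreen assay: L3MBTL1 (50 nM final) was preincubated 30 min at room temperature with biotinylated H3(1-15)K9me1 peptide (75 nM final), then 30 min with library compounds; streptavidin donor and nickel chelate acceptor beads (10 ug/mL final) added, 30 min dark.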
HP1b chromo inh = inhibitors of HP1-beta chromodomain binding to methylated histone tails; AlphaScreen HP1-beta / biotin-H3K9me3 peptide binding; Potency, µM (doses to about 114 µM), without a hit: top-dose activity change, negative = inhibition, hits mostly inhibitors; 390,000 compounds, 0.56% hits; AID 540317; further: nearly all actives have a fitted effect of over 70% in size
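Compound inhibition of the preformed complex between 50 nM HP1-beta and 50 nM biotinylated H3K9me3 peptide was read by AlphaScreen. Buffer was PBS pH 7.4 with 0.01% Tween-20. Incubations ran 30 min at room temperature, with 10 ug/mL donor/acceptor beads.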
Sfp PPTase inh = inhibitors of Bacillus subtilis Sfp phosphopantetheinyl transferase. 310,000 compounds, 3.5% hits. Biochemical Sfp PPTase activity, qHTS. Q9F4F7. Potency, µM, for inactives: largest response in the series, negative = inhibition, most hits filed as inhibitors;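 further: the enzyme is Sfp with the accession as filed and its product quenches rhodamine fluorescence; 0% = enzyme reaction without inhibitor and -100% = no enzyme wells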
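Reaction rates are the 30-min fluorescence difference (ex 525, em 598 nm) in wells containing 15 nM Sfp, 5 uM rhodamine-CoA and 12.5 uM BHQ-2-YbbR at pH 7.6 with 10 mM MgCl2.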
BAZ2B block = blocks human BAZ2B | Potency, µM (doses to about 114 µM), without a hit: at the highest dose activity change, negative = inhibition, hits mostly inhibitors | 360,000 compounds, 4.4% hits | AlphaScreen BAZ2B-H3K14Ac peptide displacement | Q9UIF8; further: on the % scale 0 is the no-effect control and ±100 the full control effect; nearly all actives have a fitted effect of over 60% in size
Target sequence (Q9UIF8 whole entry, looked up): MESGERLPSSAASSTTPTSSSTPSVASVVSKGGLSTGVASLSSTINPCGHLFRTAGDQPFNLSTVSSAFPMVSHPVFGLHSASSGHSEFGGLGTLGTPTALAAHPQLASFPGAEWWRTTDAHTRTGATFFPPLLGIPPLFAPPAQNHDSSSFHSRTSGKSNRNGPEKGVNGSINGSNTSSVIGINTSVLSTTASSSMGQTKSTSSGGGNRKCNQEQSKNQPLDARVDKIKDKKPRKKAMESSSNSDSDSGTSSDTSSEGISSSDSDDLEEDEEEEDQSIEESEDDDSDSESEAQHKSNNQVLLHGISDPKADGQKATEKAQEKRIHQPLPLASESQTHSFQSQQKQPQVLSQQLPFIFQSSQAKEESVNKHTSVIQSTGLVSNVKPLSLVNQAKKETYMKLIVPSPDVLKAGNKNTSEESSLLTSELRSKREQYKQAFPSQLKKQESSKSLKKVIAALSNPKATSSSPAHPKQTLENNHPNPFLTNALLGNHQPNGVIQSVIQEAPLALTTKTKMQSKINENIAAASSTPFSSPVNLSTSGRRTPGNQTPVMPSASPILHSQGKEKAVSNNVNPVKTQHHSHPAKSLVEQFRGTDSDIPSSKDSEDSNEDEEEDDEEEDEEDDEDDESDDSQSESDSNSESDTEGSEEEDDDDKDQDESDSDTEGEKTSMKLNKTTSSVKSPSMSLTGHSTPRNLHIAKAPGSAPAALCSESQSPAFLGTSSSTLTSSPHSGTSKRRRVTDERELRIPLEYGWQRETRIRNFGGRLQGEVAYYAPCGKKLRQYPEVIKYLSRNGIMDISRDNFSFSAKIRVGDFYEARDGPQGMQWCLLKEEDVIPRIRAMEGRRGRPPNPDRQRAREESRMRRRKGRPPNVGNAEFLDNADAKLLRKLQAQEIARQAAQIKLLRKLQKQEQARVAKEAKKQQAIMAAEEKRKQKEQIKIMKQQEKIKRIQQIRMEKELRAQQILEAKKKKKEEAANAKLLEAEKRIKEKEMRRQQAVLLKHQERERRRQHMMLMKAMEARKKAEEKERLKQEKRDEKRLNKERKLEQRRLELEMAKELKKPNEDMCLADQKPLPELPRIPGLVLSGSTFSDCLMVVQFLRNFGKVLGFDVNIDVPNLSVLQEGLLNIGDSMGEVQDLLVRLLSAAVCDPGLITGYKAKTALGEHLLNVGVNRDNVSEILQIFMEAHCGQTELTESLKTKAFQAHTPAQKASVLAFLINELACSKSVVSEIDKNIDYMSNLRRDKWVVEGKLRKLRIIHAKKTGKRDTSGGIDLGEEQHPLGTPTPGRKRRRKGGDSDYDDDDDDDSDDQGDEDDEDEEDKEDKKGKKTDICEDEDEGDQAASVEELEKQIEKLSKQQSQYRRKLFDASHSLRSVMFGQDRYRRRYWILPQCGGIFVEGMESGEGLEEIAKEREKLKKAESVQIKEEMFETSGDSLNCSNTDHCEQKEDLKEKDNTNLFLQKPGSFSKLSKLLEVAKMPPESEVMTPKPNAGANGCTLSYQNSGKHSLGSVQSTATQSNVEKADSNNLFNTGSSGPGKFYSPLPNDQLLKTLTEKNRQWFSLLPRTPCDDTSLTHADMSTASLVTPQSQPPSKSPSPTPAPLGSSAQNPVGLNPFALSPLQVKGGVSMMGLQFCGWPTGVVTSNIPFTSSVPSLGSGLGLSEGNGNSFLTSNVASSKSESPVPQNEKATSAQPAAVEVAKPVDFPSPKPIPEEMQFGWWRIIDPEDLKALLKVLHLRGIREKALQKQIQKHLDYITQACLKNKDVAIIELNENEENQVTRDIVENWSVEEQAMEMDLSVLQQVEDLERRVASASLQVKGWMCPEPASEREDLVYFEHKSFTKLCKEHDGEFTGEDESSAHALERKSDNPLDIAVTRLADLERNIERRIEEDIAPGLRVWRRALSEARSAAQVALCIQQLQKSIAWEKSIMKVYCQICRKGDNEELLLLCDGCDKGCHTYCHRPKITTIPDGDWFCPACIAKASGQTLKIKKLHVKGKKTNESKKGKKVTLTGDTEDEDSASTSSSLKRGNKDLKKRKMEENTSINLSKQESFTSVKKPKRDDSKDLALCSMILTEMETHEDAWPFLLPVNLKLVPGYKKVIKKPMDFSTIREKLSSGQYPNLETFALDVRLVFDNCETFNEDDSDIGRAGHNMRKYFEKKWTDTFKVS
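Multi-concentration screen (max 110 uM) measuring displacement of acetylated histone H3 peptide from BAZ2B by AlphaScreen, using 50 nM protein, 50 nM peptide and 10 ug/mL streptavidin donor plus Ni-chelate acceptor beads.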
JMJD2A Tudor = inhibitors of human JMJD2A Tudor domain. AlphaScreen JMJD2A-Tudor / H3K4me3 peptide binding. Potency, µM (highest dose often 114 µM), for inactives: at the top dose activity change, negative = inhibition, usual class: inhibitors. 390,000 compounds, 4.4% hits. AID 504339; further: on the % scale 0 is the no-effect control and ±100 the full control effect; nearly all actives have a fitted effect of over 50% in size
G9a block = inhibitors of human histone lysine methyltransferase G9a. Q96KQ7. G9a H3K9 monomethylation, AlphaScreen, 2 h. Potency, µM (series often up to 102 µM), for the others: at the highest dose activity, negative = inhibition, usual class: inhibitors. 350,000 compounds, 8.8% hits; further: on the % scale 0 is the no-effect control and ±100 the full control effect; nearly all actives have a fitted effect of over 75% in size
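Methyltransferase reactions run at room temperature for 2 h (20 nM enzyme, 500 nM biotin-H3K9 peptide, 20 uM SAM) after a 15 min compound preincubation; product detected by AlphaScreen beads and anti-H3K9me1 antibody.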
* hit, by the source's call; u = inconclusive; x = no result shown; [ ] = dose if it differs, or a comment. Most compounds without a hit are left out; they make up all but 12% or so of the library. The call rests on the fitted dose curve; in most records, active means well fitted curve in the direction sought with a large enough effect; inconclusive means small, poorly fitted or top-dose-only effect, or another doubt; inactive means no such curve, though single readings can be large; an effect the other way counts as inactive or inconclusive. Potency means the concentration at half of the fitted maximal effect.

SMILES	L3MBTL1 block	HP1b chromo inh	Sfp PPTase inh	BAZ2B block	JMJD2A Tudor	G9a block
CS(=O)(=O)N(CC(=O)NCCSCc1ccccc1)c1ccccc1F	x	20.4%	18.2%	-13.6%	-8.5%	9.2%
COc1cccc(/C=N/n2c(-c3ccco3)nc3ccccc3c2=O)c1OC	7.4%	21.9%	-12.0%	7.3%	-20.2%	2.8%[59 µM]
FC(F)(F)c1ccccc1-c1ccc2ncnc(NC3CC3)c2c1	x	x	14.6%	x	x	6.9%[0.501 µM]
CCOC(=O)CNC(c1ccccc1)c1cc(Br)ccc1NC(=O)CCN1CCOCC1 (stereo not drawn)	-4.4%	1.5%	15.8µM*	-0.1%	-27.8%	u
CCN(CC)c1ccc(-n2c(O)c(C=C3N=c4ccccc4=N3)sc2=S)cc1	1.9%	20.7%	17.1%	5.0%	-22.3%	u
CN(C)c1ccc(C2C3=C(CCCC3=O)OC3=C2C(=O)CCC3)cc1	-10.9%	-6.8%	-16.3%	-37.7%	u	u
COc1ccc(S(N)(=O)=O)cc1C(=O)NNC(=O)C1COc2ccccc2O1 (stereo not drawn)	-2.9%	38.9%	x	x	0.7%	x
Cc1cc(S(=O)(=O)N2CCCOC2CNC(=O)C(=O)NCc2cccs2)ccc1F (stereo not drawn)	x	15.4%	10.9%	-16.2%	-10.3%	22.5%
O=C(NC1(C(F)(F)F)NC(=O)N(Cc2ccccc2)C1=O)c1cccnc1 (stereo not drawn)	x	25.5%	6.8%	u	-2.5%	6.8%
CCOC(=O)/C(=N\Nc1ccccc1Cl)N1CC(C)OC(C)C1 (stereo not drawn)	x	49.2%	-19.6%	u	-2.1%	1.4%[59 µM]
O=c1c2cn[nH]c2[nH]c(=S)n1-c1ccccc1	3.5%	4.6%	14.1µM*	-3.8%	79.4µM*	8.91µM*
CC1(C)Cc2c(c(N3CCOCC3)nc3sc(C(N)=O)c(N)c23)CO1	-1.3%	19.3%	14.1µM*	-31.9%	-9.7%	3.9%[12.7 µM]
O=C(O)/C=C/C(=O)Nc1ccccc1SC(F)(F)F	u	26.9%	12.6µM*	0.7%	-19.5%	8.91µM*
Cc1nn(CCCC(=O)Nc2sc3c(c2C#N)CCC3)c(C)c1[N+](=O)[O-]	-6.5%	u	u	u	u	31.6µM*
O=C(NCCN1CCOCC1)c1ccc2c(c1)N(Cc1ccccc1)CCS2	-3.1%	-21.4%	-1.5%	-32.3%	u	50.1µM*
COc1ccccc1-c1ccc(/C=C2/C=C(C)OC2=O)o1	-16.1%	-13.0%	u	u	u	15.8µM*
O=c1c2cc(Br)ccc2[nH]c(=S)n1Cc1ccccn1	4.6%	47.2%	8.9%	-3.6%	-8.1%	7.94µM*
C/C(CCC(=O)OC[C@@H]1O[C@H](C#Cc2ccccc2)C=C[C@@H]1Oc1ccc(C)cc1)=N/O[C@@H](C)CN1CCCCc2nc(C)c(C)cc21	x	x	7.9%	x	x	x
COc1ccc(C(=O)N2CCNC(=O)C2)cc1S(=O)(=O)Nc1ccc(Br)cc1	8.2%	3.8%	x	7.0%	-17.4%	13.0%[59 µM]
COc1ccc(NC(=O)CN2CCN(C3c4ccccc4-c4ccccc43)CC2)c(OC)c1	6.9%	-18.2%	u	u	u	44.7µM*
CC(=O)Nc1ccc(NC(=O)C2CCN(C(=O)NC3CCCCC3)CC2)cc1	x	24.4%	14.1%	5.0%	1.1%	5.8%
CC(=O)Nc1ccc(S(=O)(=O)NCCSc2ccccn2)cc1	5.3%	63.3%	6.0%	-4.2%	u	2.51µM*
FC(F)(F)c1cccc(N2CCN(c3nnnn3-c3ccccc3)CC2)c1	4.4%	26.0%	9.2%	2.2%	-3.5%	26.7%[12.7 µM]
COc1ccc(Nc2cccc3ccccc23)cc1	-12.4%	u	x	u	56.2µM*	22.6%[2.33 µM]
O=C(CCn1c(=O)c2ccccc2n(Cc2cccc(Cl)c2)c1=O)NCCc1ccccc1	x	16.0%	x	-4.1%	-16.1%	0.6%[59 µM]
SMILES	L3MBTL1 block	HP1b chromo inh	Sfp PPTase inh	BAZ2B block	JMJD2A Tudor	G9a block
CCN=C1SC(C(=O)Nc2cccc(C)c2)CC(=O)N1CC (stereo not drawn)	x	-13.8%	3.1%	7.5%	-5.3%[11.4 µM]	11.4%[12.7 µM]
O=[N+]([O-])c1ccc(Nc2nc(NCCO)nc(N3CCCC3)n2)cc1	x	20.0%	9.6%	2.6%	-6.3%	44.7µM*
O=C(Nc1ccc(C(=O)N2CCOCC2)cc1)c1ccccc1	x	61.9%	x	x	-1.4%	x
CN(C)C(N)=NCCC[C@H](N)C(=O)O	x	1.7%	x	x	89.1µM*	45.4%[12.7 µM]
O=c1c2ccccc2nc2c3ccccc3c(NCc3ccccn3)nn12	2.7%	42.9%	3.8%	50.1µM*	u	31.6µM*
O=C(Nc1ccccc1)c1nnsc1S(=O)c1ccc(Cl)cc1 (stereo not drawn)	-0.3%	-32.2%	7.94µM*	-36.2%	u	u
Cc1cc2c(s1)c1cnn(Cc3c(F)c(F)c(C)c(F)c3F)c(=O)c1n2C	x	x	x	x	-26.7%	x
Cc1ccc(-c2noc(C3CCCN(C(=O)C4CCCCC4)C3)n2)o1 (stereo not drawn)	x	17.2%	u	-5.8%	-13.6%	11.2µM*
O=C(COC(=O)CSc1cccc2cccc(Cl)c12)Nc1ncc(C(F)(F)F)cc1Cl	u	-5.5%	u	50.1µM*	-34.7%	u
CCC(CC)NC(=O)CSc1ccc(S(=O)(=O)N2CCCCC2)cn1	1.2%	28.1%	x	49.8%	-4.8%	50.1µM*
CCCCCOCC1CC(C/C(C)=N/NC(N)=S)C(=O)O1 (stereo not drawn)	5.0%	-10.7%	44.7µM*	-2.5%	u	14.9%
O=C1S/C(=C\C=C\c2ccco2)C(=O)N1c1ccc(O)cc1	15.8µM*	u	u	44.7µM*	u	39.8µM*
COc1ccccc1NC(=O)Nc1ccccc1SC	5.8%	23.4%	15.8%	-5.0%	-16.1%	28.4%
C/C(=N\NC(=O)c1cccc2ccccc12)c1ccccn1	x	16.3%	7.2%	15.8µM*	56.2µM*	x
COc1cc(N=Nc2ccc(C)cc2S(N)(=O)=O)c(C)cc1N	x	20µM*	x	x	6.31µM*	x
CC1Cc2ccccc2N1Cc1cc(=O)c(OCC(=O)Nc2ccccc2)co1 (stereo not drawn)	u	4.8%	x	-38.8%	-23.6%	-43.6%
CCC(C)(C)n1nnnc1C(c1cc2ccc(OC)cc2[nH]c1=O)N1CCc2ccccc2C1 (stereo not drawn)	30.8%[11.4 µM]	39.0%	4.47µM*	-13.6%	-29.5%	2.51µM*
CCOc1cc(/C=C2\SC(=N)N(c3nonc3N)C2=O)ccc1OCC(N)=O	-0.1%	25.2%	-16.4%	u	u	44.7µM*
CS(=O)(=O)N(CC(=O)NCCSCc1ccccc1Cl)c1ccc(F)cc1	-3.0%	22.6%	u	11.2%	-11.9%	45.2%
CN1CCCN(S(=O)(=O)c2ccc(O)c(C(=O)O)c2)CC1	x	22.0%	8.6%	-12.0%	-14.7%	79.4µM*
Cc1ccc(C)c(S(=O)(=O)N2CCN(C(=O)/C=C/c3ccco3)CC2)c1	u	u	x	u	44.7µM*	-21.2%[12.7 µM]

High-throughput results (PubChem BioAssay)
